The values below come from PubChem BioAssay (NCATS).

SMILES strings stand for the structures. Results filed as inconclusive are left out. Entries that show only a call come without a potency. Active and inactive are the calls of the source. Calls come from the whole dose curve; as a rule, active = well fitted inhibition curve with a large enough effect; inconclusive = small, poorly fitted or top-dose-only effect; inactive = flat fitted curve, though single readings scatter.

The subject of the first test is HEK293T. The experiment in a line: qHTS assay to identify novel small-molecules to repurpose for Merkel cell carcinoma treatment (AID 1296009). Note: nearly all actives have a fitted effect of over 60% in size. As to conditions: MCC and control cell lines, CellTiter-Glo viability, 72 h; at 44.8 µM (top of the series) unless noted. In outline:
(§1)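 qHTS format: cells treated with library compounds in DMSO across 8 (NPC) or 11 (MIPE) concentrations. Readout after 72 hr at 37 degree celsius was CellTiter-Glo luminescence.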
For orientation: Quantitative high-throughput screening tests each substance at several concentrations.
Take `Cc1c(N(C)CS(=O)(=O)O)c(=O)n(-c2ccccc2)n1C`: the outcome was inactive.
The same measure, in the same setting: to `OC[C@H]1O[C@H](O[C@]2(CCl)O[C@H](CCl)[C@@H](O)[C@@H]2O)[C@H](O)[C@@H](O)[C@H]1Cl` belongs “inactive”; to `C[C@H](CCC(=O)O)[C@H]1CC[C@H]2[C@@H]3C(=O)C[C@@H]4CC(=O)CC[C@]4(C)[C@H]3CC(=O)[C@]12C`, “inactive”.
On to `Cc1cc(O)c(C(C)C)cc1Cl`, for which the molecule was classed as inactive.
Take `O=C1c2ccccc2C(=O)C1c1ccccc1`: the call was inactive.
Take `Cc1ncc(CSSCc2cnc(C)c(O)c2CO)c(CO)c1O`: the outcome was inactive.
Consider `CC(=O)OCC(=O)[C@@]1(O)[C@H](C)C[C@H]2[C@@H]3CCC4=CC(=O)C=C[C@]4(C)[C@@]3(F)[C@@H](O)C[C@@]21C`, for which the outcome was inactive.
On the same count and under the same terms, under `CN1[C@@H]2CC[C@H]1CC(OC(=O)c1c[nH]c3ccccc13)C2` (some centres undefined) stands “inactive”; under `CC(O)(P(=O)(O)O)P(=O)(O)O`, “inactive”.
On to `Cc1c(C(C)C)c(=O)n(-c2ccccc2)n1C`, for which the molecule was classed as inactive.
For `O=c1[nH]c(=O)n([C@H]2CCCO2)cc1F`, the call was inactive.
The same measure, in the same setting: under `Cc1cc2c(cc1CC(=O)c1sccc1S(=O)(=O)Nc1onc(C)c1Cl)OCO2` stands “inactive”.
Regarding `CC(C)(C)NC(=O)[C@@H]1CN(Cc2cccnc2)CCN1C[C@@H](O)C[C@@H](Cc1ccccc1)C(=O)N[C@H]1c2ccccc2C[C@H]1O`, the molecule was called inactive.
On the same count and under the same terms, under `Cc1onc(-c2c(Cl)cccc2Cl)c1C(=O)N[C@@H]1C(=O)N2[C@@H]1SC(C)(C)[C@@H]2C(=O)O` stands “inactive”; under `CCOC(=O)OC(C)OC1=C(C(=O)Nc2ccccn2)N(C)S(=O)(=O)c2ccccc21` (centres undefined), “inactive”.
With `N[C@H](Cc1c[nH]c2ccccc12)C(=O)O`, the molecule was called inactive.
On to `CC1(C)O[C@@H]2[C@@H](CO[C@@]3(COS(N)(=O)=O)OC(C)(C)O[C@@H]23)O1`, for which the call was inactive.
In the case of `CN=C(NC#N)Nc1ccc(C2=NNC(=O)CC2C)cc1` (centres undefined), the molecule was classed as inactive.
In the case of `Cc1nc2n(c(=O)c1CCN1CCC(c3noc4cc(F)ccc34)CC1)CCC[C@H]2O`, the outcome was inactive.

The test system of a further test is MCC-13. The description is as above. As to conditions: MCC and control cell lines, CellTiter-Glo viability, 72 h; series mostly up to 46 µM. In outline:
as §1
(In general: ATP-based viability assays read luminescence as a measure of living cells.)
Regarding `COc1ccc(C2C(=O)c3ccccc3C2=O)cc1`, the Potency entry is “inactive”.
`Cc1c(N(C)CS(=O)(=O)O)c(=O)n(-c2ccccc2)n1C`: the Potency entry is “inactive”.
The same measure, in the same setting: under `OC[C@H]1O[C@H](O[C@]2(CCl)O[C@H](CCl)[C@@H](O)[C@@H]2O)[C@H](O)[C@@H](O)[C@H]1Cl` stands “inactive”; under `C[C@H](CCC(=O)O)[C@H]1CC[C@H]2[C@@H]3C(=O)C[C@@H]4CC(=O)CC[C@]4(C)[C@H]3CC(=O)[C@]12C`, “inactive”.
As for `Cc1cc(O)c(C(C)C)cc1Cl`, the Potency entry was “inactive”.
As for `O=C1c2ccccc2C(=O)C1c1ccccc1`, the Potency entry was “inactive”.
Turning to `Cc1ncc(CSSCc2cnc(C)c(O)c2CO)c(CO)c1O`, the Potency entry is “inactive”.
`NC[C@H]1O[C@H](O[C@H]2[C@H](O)[C@@H](O[C@H]3O[C@H](CO)[C@@H](O)[C@H](N)[C@H]3O)[C@H](N)C[C@@H]2N)[C@H](N)[C@@H](O)[C@@H]1O`: the Potency result is “inactive”.
As for `Cc1ccc(Nc2c(F)cccc2Cl)c(CC(=O)O)c1`, the Potency entry was “inactive”.
Regarding `CC(=O)O[C@]1(C(C)=O)CC[C@H]2[C@@H]3C[C@H](C)C4=CC(=O)CC[C@]4(C)[C@H]3CC[C@@]21C`, the Potency entry was “inactive”.
Turning to `CC(=O)OCC(=O)[C@@]1(O)[C@H](C)C[C@H]2[C@@H]3CCC4=CC(=O)C=C[C@]4(C)[C@@]3(F)[C@@H](O)C[C@@]21C`, the Potency result was “inactive”.
Take `CN1[C@@H]2CC[C@H]1CC(OC(=O)c1c[nH]c3ccccc13)C2` (some centres undefined): the Potency entry is “inactive”.
For the molecule `CC(O)(P(=O)(O)O)P(=O)(O)O`, the Potency result was “inactive”.
Turning to `Cc1c(C(C)C)c(=O)n(-c2ccccc2)n1C`, the Potency entry was “inactive”.
Same read-out and setting: to `CCCCC(=O)O[C@]1(C(=O)CO)CC[C@H]2[C@@H]3CCC4=CC(=O)CC[C@]4(C)[C@H]3[C@@H](O)C[C@@]21C` belongs “inactive”.
As for `O=c1[nH]c(=O)n([C@H]2CCCO2)cc1F`, the Potency result is “inactive”.
Consider `COC(=O)CCc1ccc(OCC(O)CNC(C)C)cc1` (centres undefined), for which the Potency entry is “inactive”.
Take `Cc1cc2c(cc1CC(=O)c1sccc1S(=O)(=O)Nc1onc(C)c1Cl)OCO2`: the Potency result was “inactive”.
Take `CC(C)(C)NC(=O)[C@@H]1CN(Cc2cccnc2)CCN1C[C@@H](O)C[C@@H](Cc1ccccc1)C(=O)N[C@H]1c2ccccc2C[C@H]1O`: the Potency result was “inactive”.
Turning to `CCCCS(=O)(=O)N[C@@H](Cc1ccc(OCCCCC2CCNCC2)cc1)C(=O)O`, the Potency entry was “inactive”.
Regarding `Cc1onc(-c2c(Cl)cccc2Cl)c1C(=O)N[C@@H]1C(=O)N2[C@@H]1SC(C)(C)[C@@H]2C(=O)O`, the Potency entry was “inactive”.
Take `CN1CCN(C(c2ccccc2)c2ccccc2)CC1`: the Potency entry was “inactive”.
As to `O=C(O)CNC(=O)c1ccccc1`, the Potency result was “inactive”.
`COC(=O)[C@@H]1CC2=CC(=O)CC[C@]2(C)[C@@]23O[C@@H]2C[C@@]2(C)[C@@H](CC[C@@]24CCC(=O)O4)[C@H]13`: the Potency entry is “inactive”.
For the molecule `NC(CS)C(=O)O` (centres undefined), the Potency result is “inactive”.
With `CN(C)CCOc1ccccc1Cc1ccccc1`, the Potency result is “inactive”.
For `CCOC(=O)OC(C)OC1=C(C(=O)Nc2ccccn2)N(C)S(=O)(=O)c2ccccc21` (centres undefined), the Potency entry was “inactive”.
As to `N[C@H](Cc1c[nH]c2ccccc12)C(=O)O`, the Potency entry is “inactive”.
`C[C@H](O)C(=O)Nc1c(I)c(C(=O)NC(CO)CO)c(I)c(C(=O)NC(CO)CO)c1I`: the Potency result is “inactive”.
For the molecule `CC(C)COC(=O)c1ccc(N)cc1`, the Potency result was “inactive”.
Turning to `Cc1ccc(C(=O)C(C)CN2CCCCC2)cc1` (centres undefined), the Potency result was “inactive”.
On the same count and under the same terms, to `CC1(C)O[C@@H]2[C@@H](CO[C@@]3(COS(N)(=O)=O)OC(C)(C)O[C@@H]23)O1` belongs “inactive”.
On the same count and under the same terms, to `CCN(CCCCOC(=O)c1ccc(OC)c(OC)c1)C(C)Cc1ccc(OC)cc1` (centres undefined) belongs “inactive”; to `CN=C(NC#N)Nc1ccc(C2=NNC(=O)CC2C)cc1` (centres undefined), “inactive”.
As for `Cc1nc2n(c(=O)c1CCN1CCC(c3noc4cc(F)ccc34)CC1)CCC[C@H]2O`, the Potency result was “inactive”.
